# Source: PubChem BioAssay (Tox21)
# Several values for one entry are separate records, joined by “and”; a condition that tells them apart may be missing. Identical values can stand only once. Inconclusive results are not listed. A call without a number means that no potency is given here. Some structures have more than one record in an assay (separate samples or runs), and their calls can disagree. Activity calls are given as the source filed them. The call rests on the fitted dose curve; in most records, active means well fitted curve in the direction sought with a large enough effect in the repeat runs; inconclusive means weak or mixed curves; inactive means no such curve, though single readings can be large; an effect the other way counts as inactive or inconclusive.
# What was measured:
# [1] = A CellTox Green Cytotoxicity Assay to monitor cytotoxicity in HEK293 cells - 32 hour (AID 1224881); further: nearly all actives have a fitted effect of over 40% in size; further: potency means the concentration at half of the fitted maximal effect
# Procedure, shortened: (§1)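 Read-out: fluorescence of a cell-impermeant cyanine dye staining DNA of dead cells, proportional to cytotoxicity. HEK293, 600 cells/well with reagent, compound (23 nL DMSO) added after 5 h; reads at 0, 8, 16, 24, 32, 40 h.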
# [2] = A CellTox Green Cytotoxicity Assay to monitor cytotoxicity in HepG2 cells - 0 hour (AID 1224882); further: nearly all actives have a fitted effect of over 35% in size; further: potency means the concentration at half of the fitted maximal effect
# Procedure, shortened: (§2)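 HepG2, 600 cells/well premixed w/ CellTox Green; 5 h settle, 37 C/5% CO2; pintool cpd add (DMSO); 37 C, 40 h; fluorescence read at 0, 8, 16, 24, 32, 40 h.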
# [3] = A CellTox Green Cytotoxicity Assay to monitor cytotoxicity in HepG2 cells - 32 hour (AID 1224883); further: nearly all actives have a fitted effect of over 50% in size; further: potency means the concentration at half of the fitted maximal effect
# Procedure, shortened: as §2
# [4] = A CellTox Green Cytotoxicity Assay to monitor cytotoxicity in HEK293 cells - 8 hour (AID 1224884); further: nearly all actives have a fitted effect of over 35% in size
# Procedure, shortened: as §1
# [5] = qHTS RealTime-Glo MT Cell Viability Assay in HepG2 cells - 16 hour (AID 1224885); further: nearly all actives have a fitted effect of over 50% in size; further: potency means the concentration at half of the fitted maximal effect
# Procedure, shortened: (§3)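 Cells + NanoLuc/prosubstrate dispensed (600 cells/well) → 5 h at 37 C/5% CO2 → compounds in DMSO transferred → 40 h incubation at 37 C, luminescence read at 0, 8, 16, 24, 32, 40 h.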
# [6] = qHTS RealTime-Glo MT Cell Viability Assay in HEK293 cells - 24 hour (AID 1224886); further: nearly all actives have a fitted effect of over 50% in size; further: potency means the concentration at half of the fitted maximal effect
# Procedure, shortened: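 Tox21 10K qHTS, HEK293, 600 cells/well, RealTime-Glo reagent co-dispensed with cells; 5 h preincubation, compound by pintool, 37 C, luminescence at 0–40 h.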
# [7] = qHTS RealTime-Glo MT Cell Viability Assay in HEK293 cells - 8 hour (AID 1224887); further: nearly all actives have a fitted effect of over 50% in size; further: potency means the concentration at half of the fitted maximal effect
# Procedure, shortened: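 Luminescence readout at each listed time point; HEK293, 600 cells/well, RealTime-Glo MT reagent added with cells; compounds pinned (23 nL in DMSO) after 5 h at 37 C; continuous culture at 37 C.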
# [8] = A CellTox Green Cytotoxicity Assay to monitor cytotoxicity in HEK293 cells - 16 hour (AID 1224888); further: nearly all actives have a fitted effect of over 35% in size
# Procedure, shortened: as §1
# [9] = qHTS RealTime-Glo MT Cell Viability Assay in HepG2 cells - 0 hour (AID 1224889); further: nearly all actives have a fitted effect of over 50% in size
# Procedure, shortened: as §3
# [10] = A CellTox Green Cytotoxicity Assay to monitor cytotoxicity in HepG2 cells - 8 hour (AID 1224890); further: nearly all actives have a fitted effect of over 45% in size
# Procedure, shortened: as §2
SMILES,Potency [1],Potency [2],Potency [3],Potency [4],Potency [5],Potency [6],Potency [7],Potency [8],outcome [9],Potency [10]
CCOC(=O)C1OC1(C)c1ccccc1 (stereo unspecified),inactive,inactive,inactive,inactive,inactive,inactive,inactive,inactive,inactive,inactive
O=P(OCC(Br)CBr)(OCC(Br)CBr)OCC(Br)CBr (stereo unspecified),inactive,inactive,inactive,inactive,inactive,27.9 µM (active),24.9 µM (active),inactive,inactive,inactive
NNCCO,inactive,inactive,inactive,inactive,inactive,inactive,inactive,inactive,inactive,inactive
CCC(C)(C)O,inactive,inactive,inactive,inactive,inactive,inactive,inactive,inactive,inactive,inactive
NCCc1cc(O)c(O)cc1O,inactive,inactive,inactive,inactive,inactive,inactive,inactive,–,inactive,inactive
CCCCC(CC)COC(=O)c1c(Br)c(Br)c(Br)c(Br)c1C(=O)OCC(CC)CCCC (stereo unspecified),inactive,inactive,inactive,inactive,inactive,inactive,inactive,inactive,inactive,inactive
CC(C)(C)NCC(O)c1cc(Cl)c(N)c(C(F)(F)F)c1 (stereo unspecified),inactive,inactive,inactive,inactive,inactive,inactive,inactive,inactive,inactive,inactive
CCCCCCCCCCCCCCCl,inactive,inactive,inactive,inactive,inactive,inactive,inactive,inactive,inactive,inactive
N#CC(C#N)=Cc1ccc(O)c(O)c1,inactive,23.9 µM (active),inactive,inactive,inactive,inactive,inactive,inactive,inactive,inactive
CC(C)CCCCCCCOC(=O)c1ccccc1C(=O)OCCCCCCCC(C)C,inactive,inactive,inactive,inactive,inactive,inactive,inactive,inactive,inactive,inactive
O=S(=O)(Cl)Cl,inactive,inactive,inactive,inactive,inactive,inactive,inactive,inactive,inactive,inactive
C1CCNCC1,inactive,inactive,inactive,inactive,inactive,inactive,inactive,inactive,inactive,inactive
CC[N+]1(C)CCCC(OC(=O)C(O)(c2ccccc2)c2ccccc2)C1 (stereo unspecified),inactive,inactive,inactive,inactive,inactive,inactive,inactive,inactive,inactive,inactive
NC(=O)CF,inactive,inactive,inactive,inactive,inactive,inactive,inactive,–,inactive,inactive
CCc1cnc(C2=NC(C)(C(C)C)C(=O)N2)c(C(=O)O)c1 (stereo unspecified),inactive,inactive,inactive,inactive,inactive,inactive,inactive,–,inactive,inactive
CCCCC#N,inactive,inactive,inactive,inactive,inactive,inactive,inactive,inactive,inactive,inactive
FC(F)OC(F)(F)C(F)Cl (stereo unspecified),inactive,inactive,inactive,inactive,inactive,inactive,inactive,–,inactive,inactive
CCCC(C)(COC(N)=O)COC(=O)NC(C)C (stereo unspecified),inactive,inactive,inactive,inactive,inactive,inactive,inactive,inactive,inactive,inactive
CCC[N+](CCC)(CCC)CCC,inactive,inactive,inactive,inactive,inactive,inactive,inactive,inactive,inactive,inactive
CN[C@@H](C)[C@H](O)c1ccccc1,inactive,inactive,inactive,inactive,inactive,inactive,inactive,inactive,inactive,inactive
C[C@]12C=CC3=C4CCC(=O)C=C4CC[C@H]3[C@@H]1CC[C@@H]2O,inactive,inactive,inactive,inactive,inactive,inactive,inactive,inactive,inactive,inactive
O=S(=O)(c1ccccc1)c1ccccc1,inactive,inactive,inactive,inactive,inactive,inactive,inactive,inactive,inactive,inactive
SCc1ccccc1,inactive,inactive,inactive,inactive,inactive,inactive,inactive,inactive,inactive,inactive
O=C(NCNC(=O)NC1C(=O)NC(=O)N1CO)NC1C(=O)NC(=O)N1CO (stereo unspecified),inactive,inactive,inactive,inactive,inactive,inactive,inactive,inactive,inactive,inactive
C=CC(C)(CCC=C(C)C)OC(=O)c1ccccc1N (stereo unspecified),inactive,inactive,inactive,inactive,inactive,inactive,inactive,inactive,inactive,inactive

SMILES,Potency [1],Potency [2],Potency [3],Potency [4],Potency [5],Potency [6],Potency [7],Potency [8],outcome [9],Potency [10]
CCC(C)Cl (stereo unspecified),inactive,inactive,inactive,inactive,inactive,inactive,inactive,inactive,inactive,inactive
C[C@@H]1C[C@@H]([C@H](O)CC2CC(=O)NC(=O)C2)C(=O)[C@@H](C)C1,inactive,inactive,inactive,inactive,inactive,434 nM (active) and 245 nM (active) and 169 nM (active),inactive,–,inactive,inactive
C=CCc1ccccc1O,inactive,inactive,inactive,inactive,inactive,inactive,inactive,–,inactive,inactive
NC(=S)c1c(Cl)cccc1Cl,inactive,inactive,inactive,inactive,inactive,inactive,inactive,inactive,inactive,inactive
Cc1nc(N(C)C)nc(OC(=O)N(C)C)c1C,inactive,inactive,inactive,inactive,inactive,inactive,inactive,–,inactive,inactive
CCC1CCC(=O)O1 (stereo unspecified),inactive,inactive,inactive,inactive,inactive,inactive,inactive,inactive,inactive,inactive
C=CCOC(=O)C(C)(C)OC(=O)c1cc(-n2c(=O)cc(C(F)(F)F)n(C)c2=O)ccc1Cl,inactive,inactive,inactive,inactive,inactive,19.1 µM (active),–,inactive,inactive,inactive
CN(C)c1ccc(N=O)cc1,11 µM (active) and 19.5 µM (active),inactive,39 µM (active),inactive,55.1 µM (active) and 43.6 µM (active),–,15.5 µM (active) and 21.9 µM (active),inactive,–,inactive
O=C(O)C(Cl)(Cl)Br,inactive,inactive,inactive,inactive,inactive,inactive,inactive,–,inactive,inactive
CC(C)(C#N)C(C)(C)C#N,inactive,inactive,inactive,inactive,inactive,–,inactive,–,inactive,inactive
CC(C)c1ccc(NC(=O)N(C)C)cc1,inactive,inactive,inactive,inactive,inactive,inactive,inactive,–,inactive,inactive
C=CC(=O)OCC,inactive,inactive,inactive,inactive,inactive,inactive,inactive,–,inactive,inactive
COc1cc(CC#N)cc(OC)c1OC,inactive,inactive,inactive,inactive,inactive,inactive,inactive,–,inactive,inactive
O=C(N[C@H]1CN2CCC1CC2)c1ccc2c(c1)OCCO2,inactive,inactive,inactive,inactive,inactive,–,inactive,inactive,inactive,inactive
C[Si](Cn1cncn1)(c1ccc(F)cc1)c1ccc(F)cc1,inactive and 54.9 µM (active),inactive,50.6 µM (active) and 49 µM (active),inactive,inactive,25.4 µM (active) and 21.9 µM (active),–,inactive,inactive,inactive
C1CS1,inactive,inactive,inactive,inactive,inactive,inactive,inactive,–,inactive,inactive
CCCC[N+](CCCC)(CCCC)CCCC,inactive,inactive,inactive,inactive,inactive,–,inactive,inactive,inactive,inactive
CC(CC(C(N)=O)(c1ccccc1)c1ccccc1)N(C)C (stereo unspecified),inactive,inactive,inactive,inactive,inactive,–,inactive,inactive,inactive,inactive
O=C(O)CCCOc1ccc(Cl)cc1Cl,inactive,inactive,inactive,inactive,inactive,–,inactive,inactive,inactive,inactive
C[N+]1(CCF)[C@@H]2CC[C@H]1CC(OC(=O)C(O)(c1ccccc1)c1ccccc1)C2 (stereo partly specified),inactive,inactive,inactive,inactive,inactive,–,inactive,inactive,inactive,inactive
Cc1ccc(N)c(C)c1,inactive,inactive,inactive,inactive,inactive,–,inactive,inactive,inactive,inactive
CCCCC1C(=O)NC(=O)N(C2CCCCC2)C1=O (stereo unspecified),inactive,inactive,inactive,inactive,inactive,–,inactive,–,inactive,inactive
Cc1ccc2c(C)cccc2c1,inactive,inactive,inactive,inactive,inactive,inactive,inactive,–,inactive,inactive
Clc1ccc(Cl)c(Cl)c1,inactive,inactive,inactive,inactive,inactive,–,inactive,inactive,inactive,inactive
CC(C)(C)NCC(O)c1ccccc1Cl (stereo unspecified),inactive,inactive,inactive,inactive,inactive,–,inactive,inactive,inactive,inactive
